This is a sample that favours compounds with a hit; in the whole collection about 18% have one here.
PLK1 PBD block: inhibitors of human PLK1 polo-box domain binding. Potency, µM, for the others: max response, negative = inhibition, usual class: inhibitors. Plk1 PBD binding of FITC phosphopeptide, fluorescence polarization. 360,000 tested, 2.8% active; note: series mostly up to about 57 µM; nearly all actives have a fitted effect of over 65% in size
DT40 TDP1 CPT: DT40-hTDP1 cell growth loss with CPT; chicken DT40 Tdp1-/-;hTDP1 cells + 20 nM CPT, ATP luminescence, 48 h; Potency, µM (highest dose often 46.2 µM), inactives show at the highest dose activity change, negative = growth inhibition, usual class: inhibitors; 420,000 tested, 12% active; note: nearly all actives have a fitted effect of over 55% in size
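Chicken DT40 Tdp1-/- cells complemented with human TDP1, 400 cells/well, exposed to compounds plus 20 nM camptothecin for at least 48 h at 37 C; viability read as ATP content by CellTiter-Glo luminescence.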
TDP1 inh: blocks human tyrosyl-DNA phosphodiesterase 1 | recombinant TDP1, AlphaScreen DNA substrate cleavage | 350,000 tested, 0.28% active | Potency, µM (top dose mostly 130 µM), for inactives: top-dose activity change, negative = inhibition, hits mostly inhibitors | AID 485290 | Q9NUW8; note: nearly all actives have a fitted effect of over 40% in size
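AlphaScreen read-out: signal falls as enzyme removes the 3' tyrosine-FITC from a 5'-biotinylated DNA oligo (15 nM, 5 min, RT). Enzyme was E. coli-made recombinant Tdp1 at 1 nM, exposed to compound for 15 min beforehand; beads 10 ug/ml, 10 min.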
DT40 TDP1 no CPT: qHTS for Inhibitors of human tyrosyl-DNA phosphodiesterase 1 (TDP1): qHTS in cells in absence of CPT; 420,000 tested, 15% active; Potency, µM (series often up to 46.2 µM), without a hit: at the highest dose activity change, negative = growth inhibition, actives largely listed as inhibitors; DT40 Tdp1-/- hTDP1 cells, no CPT, ATP luminescence, 48 h; note: nearly all actives have a fitted effect of over 55% in size
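Readout: luminescence from CellTiter-Glo after 30 min in the dark at RT. Cells: DT40 Tdp1-/- with stable hTDP1, 400/well. Exposure: compounds alone, ≥48 hr, 37 °C.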
GCN5L2 inh: GCN5L2 (KAT2A) acetyltransferase inhibition | GCN5L2 HAT assay, ThioGlo1 CoA-SH fluorescence | Potency, µM (titrated, usually from 58.9 µM), without a hit: at the top dose activity change, negative = inhibition, hits mostly inhibitors | 390,000 tested, 0.21% active
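Enzyme at 20nM final was mixed with library compounds for 15 min at room temperature. Peptide H3(1-25) at 75uM, acetyl-CoA at 70uM and ThioGlo1 at 50uM were then added. Plates were read immediately and after 20 min (Ex340nm/Em540nm).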
VDR inh: vitamin D3 receptor (human) inhibition | Potency, µM, without a hit: max response, negative = inhibition, most hits filed as inhibitors | VDR-SRC2-3 peptide fluorescence polarization, 2 h | AID 504847 | P11473 | 400,000 tested, 0.93% active
Target sequence (P11473 whole entry, looked up): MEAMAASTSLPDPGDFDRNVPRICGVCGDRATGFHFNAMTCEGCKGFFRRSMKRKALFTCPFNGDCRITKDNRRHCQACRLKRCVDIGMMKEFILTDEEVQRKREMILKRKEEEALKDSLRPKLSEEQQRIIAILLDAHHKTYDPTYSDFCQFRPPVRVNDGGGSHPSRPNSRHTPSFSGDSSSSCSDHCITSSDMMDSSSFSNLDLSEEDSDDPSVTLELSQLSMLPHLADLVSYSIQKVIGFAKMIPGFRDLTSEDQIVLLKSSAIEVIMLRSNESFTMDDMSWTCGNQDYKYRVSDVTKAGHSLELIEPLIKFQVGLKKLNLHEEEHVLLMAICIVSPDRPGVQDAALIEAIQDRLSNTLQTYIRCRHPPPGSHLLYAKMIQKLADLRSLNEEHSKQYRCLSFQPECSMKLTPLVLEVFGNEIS
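Measured by FP: displacement of SRC2-3 coactivator peptide from VDR by library compounds, following a two-hour ambient incubation.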
Active calls of the source: *; ? = inconclusive; . = no result given; [ ] = another dose, or the depositor's remark. Calls come from the whole dose curve; as a rule, active = well fitted curve in the direction sought with a large enough effect; inconclusive = small, poorly fitted or top-dose-only effect, or another doubt; inactive = no such curve, though single readings can be large; an effect the other way counts as inactive or inconclusive. % is set by controls: 0 for no effect and ±100 for the full control effect; potency is the fitted concentration of half-maximal effect.

SMILES | PLK1 PBD block | DT40 TDP1 CPT | TDP1 inh | DT40 TDP1 no CPT | GCN5L2 inh | VDR inh
COc1cc(C)c(CN2C[C@H](Sc3ccccn3)C[C@H]2C(=O)N(C)C)cc1C | . | -43% | . | ? | . | .
O=S(=O)(Nc1ccccc1)c1ccc(-c2csnn2)cc1 | 0% | ? | 5% | 23µM* | 0% | 11%
Clc1cncc(Cl)c1N/N=C/c1ccncc1 | -8% | ? | 5% | ? | -2% | -18%
COC(=O)c1ccccc1NC(=O)c1ccc(COc2cc(C)cc(C)c2)o1 | -4% | ? | 1% | 23µM* | -4% | 4%
Cc1ccc(Cl)cc1NC(=O)CSc1nc2ccccc2c2nc(-c3ccccc3)nn12 | . | -15% | 1% | -3% | 15% | 0%
COC(=O)[C@H]1C[C@@H]1[C@H](NC(=O)c1cc(C)nn1C)c1ccccc1 | . | . | -1% | . | . | .
O=C(NCCc1ccccc1Cl)c1cc2ccccn2n1 | . | ? | 3% | ? | 20% | -5%
Cc1cc(C)nc(NN=CC2=C(N3CCOCC3)/C(=C/c3ccc(Cl)cc3)CC2)n1 | -3% | 12µM* | . | 8.2µM* | . | ?
COc1cc(OC)c(NC(=O)c2c(C)oc3nc(C)nc(N4CCOCC4)c23)cc1Cl | . | -4% | -2% | -15% | -1% | 2%
COc1ccc(S(=O)(=O)NCc2ccncc2)cc1OC | -3% | 13µM* | 2% | 14µM* | -1% | 4%
CCc1nc(Nc2ccc(F)cc2)c2oc3ccccc3c2n1 | 10% | ? | . | ? | 2% | 14%
COc1ccc(/C=C2\CCc3ccccc3C2=O)cc1OC | 1% | ? | 1% | ? | -3% | ?
CC1(C(=O)Nc2cccnc2)Cc2c(-c3cccc(C(F)(F)F)c3)ccnc2O1 (stereo unspecified) | 1% | 16µM* | . | 23µM* | . | .
COc1ccc(-c2csc3ncnc(N4CCN(c5ccccc5Cl)CC4)c23)cc1 | 3% | ? | 2% | ? | -5% | -8%
COc1ccc(C(C)=O)cc1CSc1ccc(S(=O)(=O)N2CCOCC2)cn1 | -30% | ? | 3% | ? | -3% | 2%
CN(C)S(=O)(=O)c1cccc(NC(=S)NC(=O)c2ccco2)c1 | -3% | ? | -2% | -5% | -5% | -8%
CC(C)(C)NC(=O)C(c1ccc(C(F)(F)F)cc1)n1c(=O)c(-c2ccccc2)nc2ccccc21 (stereo unspecified) | 0% | 18µM* | . | ? | . | .
CCCCCCCCCCCCCCCC(C)C1=NCCN1 (stereo unspecified) | . | ? | . | 1% | . | .
COc1cccc(CCNC(=O)Cn2c(-c3cccs3)cc3ccccc32)c1 | . | 21µM* | 1% | ? | -1% | -14%
Cc1cc(Cl)ccc1NC(=O)C1CCCN(c2nnc(C)c3c(C)n(-c4ccccc4)nc23)C1 (stereo unspecified) | . | 6% | 6% | -14% | 2% | -5%
COc1cc(C2CC(=O)N(Cc3ccc(F)cc3)c3ccccc3S2)cc(OC)c1OC (stereo unspecified) | . | . | -3% | . | -9% | -21%
COc1cccc(Nc2nc(-c3ccccc3)nc3ccccc23)c1 | -7% | 23µM* | . | ? | -16% | -2%
O=C(CCc1nnc(-c2ccc3c(c2)OCO3)o1)NCCc1ccccc1F | 12µM* | 16µM* | 2% | ? | -4% | ?
CC(C)(C)OC(=O)N1CCC[C@@H]1CO | -2% | -3% | 8% | 9% | 3% | -2%
O=C(CC(C(=O)O)c1ccc(Cl)cc1Cl)c1ccc(Cl)cc1 (stereo unspecified) | -3% | 1% | . | 13% | -1% | 5%
SMILES | PLK1 PBD block | DT40 TDP1 CPT | TDP1 inh | DT40 TDP1 no CPT | GCN5L2 inh | VDR inh
COc1ccc(NC(=O)c2sccc2-n2cccc2)cc1 | ? | -28% | 6% | ? | -5% | -14%
COC(=O)c1ccccc1NC(=O)c1ccc(COc2ccc(C)c(C)c2)o1 | -3% | ? | -7% | 13µM* | -10% | 8%
COc1ccc(-c2ccc(CN3C(C)C(=O)N(Cc4cn(CCC5OCCO5)nn4)CCS3(=O)=O)cc2)cc1OC (stereo unspecified) | -13% | 18µM* | . | 12µM* | . | .
CSCCC(C(=O)Nc1c(C)cccc1C)n1c(COc2ccc(C)cc2)nc2ccccc21 (stereo unspecified) | -2% | 12µM* | . | 9.2µM* | . | .
CC1Cc2ccccc2N1c1ncnc2c1nnn2Cc1ccccc1 (stereo unspecified) | -6% | ? | 2% | -25% | 22µM* | -9%
CC1(C(=O)Nc2cccc(OC(F)(F)F)c2)Cc2c(-c3cccc(C(F)(F)F)c3)ccnc2O1 (stereo unspecified) | 4% | ? | . | ? | . | .
NC(=O)c1ccc[n+]([C@@H]2O[C@H](COP(=O)([O-])OP(=O)(O)OC[C@H]3O[C@@H](n4cnc5c(N)ncnc54)[C@@H](O)[C@@H]3O)[C@@H](O)[C@@H]2O)c1 | . | . | 11%[21 µM] | . | 32%[21.4 µM] | -5%
O=C(O)c1ccc(N/N=C/C2=C(N3CCOCC3)C(=C\c3ccccc3)/CC2)cc1 | ? | ? | . | 21µM* | -14% | ?
N#Cc1c(-n2ncnc2-c2cccc(Cl)c2)sc2c1CCCCC2 | . | -15% | 0%[12.3 µM] | -11% | 4% | 0%
CC1CN(S(=O)(=O)c2cccc(C(=O)N3CCC(C(N)=O)CC3)c2)CC(C)O1 (stereo unspecified) | 1% | -22% | 0% | -5% | -5% | -4%
COc1cc2nc(N3CCOCC3)nc(NC3CCN(C)CC3)c2cc1OC | . | 10µM* | . | 16µM* | . | .
CC1=Nc2ccccc2/C1=C/c1c(C)[nH]c2ccccc12 | 3% | ? | . | 16µM* | . | 3%
O=C(Nc1ccc2c(c1)CCCN2C(=O)c1cccs1)c1ccccc1 | 21µM* | 16µM* | 1% | 13µM* | -5% | -24%
O=C1CCCCCCCN1Cc1ccccc1 | -5% | -5% | . | -2% | . | -4%

High-throughput results from PubChem BioAssay.
